# Reference: PMC7862700, “An all-to-all approach to the identification of sequence-specific readers for epigenetic DNA modifications on cytosine”
# How the values were obtained:
# Experiment in all cases: DAPPL (digital affinity profiling via proximity ligation, sequencing); 10 mM Tris-HCl pH 7.5, 50 mM NaCl, 1 mM DTT, 4% glycerol, room temperature, 30 min; GST-TFs on glutathione beads, 16-mer random dsDNA library, 0.1% formaldehyde crosslink after washing; high values mean tight binding
# FEV = target: T1, FEV (Homo sapiens, UniProt Q99581 1-238); settings: protein: recombinant; tags: N-terminal GST; dsDNA, one strand shown
# T1 sequence: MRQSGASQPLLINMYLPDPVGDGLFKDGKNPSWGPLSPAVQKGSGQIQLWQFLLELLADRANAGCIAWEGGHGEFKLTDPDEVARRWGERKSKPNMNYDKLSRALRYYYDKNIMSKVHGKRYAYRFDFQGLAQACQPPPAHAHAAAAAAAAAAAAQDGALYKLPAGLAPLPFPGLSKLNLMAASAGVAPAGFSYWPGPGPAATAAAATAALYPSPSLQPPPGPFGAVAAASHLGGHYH
# Method in brief: (§1)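 Sequencing on an Illumina NextSeq500 followed washing, crosslinking with 0.1% formaldehyde, proximity ligation (BsaI/T4 ligase, 1 h, 37 °C) and PCR amplification of pools that had been incubated for 30 min at room temperature with 200 nmole of a random double-stranded 16-mer DNA library in Tris/NaCl/DTT/glycerol buffer. Each pool held DNA-barcoded human transcription factors, expressed in yeast as GST fusions and captured on glutathione beads, plus a tag-only sample. Binding signal is a hexamer's read frequency for a factor divided by its frequency in the tag-only sample.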
# ETV5 = ETV5 (Homo sapiens, UniProt P41161 1-510); settings: protein: recombinant; tags: N-terminal GST; dsDNA, one strand shown
# Method in brief: as §1
# HSF1 = HSF1 (Homo sapiens, UniProt Q00613 1-529); settings: protein: recombinant; tags: N-terminal GST; chain copies: 3; dsDNA, one strand shown
# Method in brief: as §1
# SPIC = target: T2, SPIC (Homo sapiens, UniProt Q8N5J4 1-248); settings: protein: recombinant; tags: N-terminal GST; dsDNA, one strand shown
# T2 sequence: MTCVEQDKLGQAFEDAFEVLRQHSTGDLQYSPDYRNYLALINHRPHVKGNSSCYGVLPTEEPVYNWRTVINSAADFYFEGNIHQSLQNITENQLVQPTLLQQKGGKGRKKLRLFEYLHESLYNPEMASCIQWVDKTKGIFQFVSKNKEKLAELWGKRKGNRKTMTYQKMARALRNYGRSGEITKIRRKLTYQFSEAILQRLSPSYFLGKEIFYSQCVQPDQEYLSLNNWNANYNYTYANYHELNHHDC
# Method in brief: as §1
# ELF4 = ELF4 (Homo sapiens, UniProt Q99607 1-663); settings: protein: recombinant; tags: N-terminal GST; dsDNA, one strand shown
# Method in brief: as §1
# ELK4 = target: T3, ELK4 (Homo sapiens, UniProt P28324-2 1-405); settings: protein: recombinant; tags: N-terminal GST; dsDNA, one strand shown
# T3 sequence: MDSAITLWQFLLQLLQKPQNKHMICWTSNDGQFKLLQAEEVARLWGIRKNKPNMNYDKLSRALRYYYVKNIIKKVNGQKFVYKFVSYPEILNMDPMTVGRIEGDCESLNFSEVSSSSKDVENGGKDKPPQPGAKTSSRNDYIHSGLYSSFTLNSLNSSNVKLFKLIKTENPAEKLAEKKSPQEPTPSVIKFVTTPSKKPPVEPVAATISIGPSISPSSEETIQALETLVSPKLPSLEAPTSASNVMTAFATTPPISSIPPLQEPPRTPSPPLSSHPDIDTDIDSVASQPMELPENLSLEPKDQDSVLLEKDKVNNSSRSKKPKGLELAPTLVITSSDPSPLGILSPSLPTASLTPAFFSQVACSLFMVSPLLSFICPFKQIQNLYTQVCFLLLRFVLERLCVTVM
# Method in brief: as §1
# ETV2 = target: T4, ETV2 (Homo sapiens, UniProt O00321 1-342); settings: protein: recombinant; tags: N-terminal GST; dsDNA, one strand shown
# T4 sequence: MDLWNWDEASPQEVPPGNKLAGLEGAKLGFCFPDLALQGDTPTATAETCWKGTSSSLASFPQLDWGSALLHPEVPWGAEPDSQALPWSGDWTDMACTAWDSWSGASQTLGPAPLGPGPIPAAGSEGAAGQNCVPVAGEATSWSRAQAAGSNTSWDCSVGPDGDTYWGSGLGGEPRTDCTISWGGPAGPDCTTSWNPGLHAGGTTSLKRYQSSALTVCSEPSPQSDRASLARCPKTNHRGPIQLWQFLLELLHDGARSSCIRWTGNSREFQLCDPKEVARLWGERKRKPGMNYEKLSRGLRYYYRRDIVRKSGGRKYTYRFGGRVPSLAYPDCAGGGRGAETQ
# Method in brief: as §1
# ELF3 = target: T5, ELF3 (Homo sapiens, UniProt P78545 1-371); settings: protein: recombinant; tags: N-terminal GST; dsDNA, one strand shown
# T5 sequence: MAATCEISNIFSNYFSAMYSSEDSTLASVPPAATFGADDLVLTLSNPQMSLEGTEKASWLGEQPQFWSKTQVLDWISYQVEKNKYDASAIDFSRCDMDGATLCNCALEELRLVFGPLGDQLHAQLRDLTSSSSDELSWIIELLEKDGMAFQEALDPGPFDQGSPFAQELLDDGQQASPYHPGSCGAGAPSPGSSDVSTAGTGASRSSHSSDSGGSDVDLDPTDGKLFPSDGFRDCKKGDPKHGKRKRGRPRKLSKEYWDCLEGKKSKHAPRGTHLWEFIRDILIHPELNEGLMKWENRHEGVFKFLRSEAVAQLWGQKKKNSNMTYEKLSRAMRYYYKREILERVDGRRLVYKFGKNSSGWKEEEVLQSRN
# Method in brief: as §1
# ETV1 = ETV1 (Homo sapiens, UniProt P50549 1-477); settings: protein: recombinant; tags: N-terminal GST; dsDNA, one strand shown
# Method in brief: as §1
# ERF = target: T6, ERF (Homo sapiens, UniProt P50548 1-548); settings: protein: recombinant; tags: N-terminal GST; dsDNA, one strand shown
# T6 sequence: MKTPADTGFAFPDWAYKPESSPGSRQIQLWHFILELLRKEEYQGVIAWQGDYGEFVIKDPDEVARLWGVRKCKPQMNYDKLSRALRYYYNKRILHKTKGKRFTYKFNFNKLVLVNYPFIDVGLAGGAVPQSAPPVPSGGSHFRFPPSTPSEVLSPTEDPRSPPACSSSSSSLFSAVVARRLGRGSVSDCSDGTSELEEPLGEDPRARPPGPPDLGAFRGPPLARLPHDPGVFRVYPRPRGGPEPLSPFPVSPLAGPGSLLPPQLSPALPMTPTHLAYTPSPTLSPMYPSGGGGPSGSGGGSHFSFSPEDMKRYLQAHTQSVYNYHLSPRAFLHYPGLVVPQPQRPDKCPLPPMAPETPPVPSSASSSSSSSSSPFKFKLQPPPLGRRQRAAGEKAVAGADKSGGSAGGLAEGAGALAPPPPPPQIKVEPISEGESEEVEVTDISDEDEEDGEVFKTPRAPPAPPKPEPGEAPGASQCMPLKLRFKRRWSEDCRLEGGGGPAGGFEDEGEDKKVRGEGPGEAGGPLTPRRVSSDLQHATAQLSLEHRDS
# Method in brief: as §1
# ETV3L = target: T7, ETV3L (Homo sapiens, UniProt Q6ZN32 1-361); settings: protein: recombinant; tags: N-terminal GST; dsDNA, one strand shown
# T7 sequence: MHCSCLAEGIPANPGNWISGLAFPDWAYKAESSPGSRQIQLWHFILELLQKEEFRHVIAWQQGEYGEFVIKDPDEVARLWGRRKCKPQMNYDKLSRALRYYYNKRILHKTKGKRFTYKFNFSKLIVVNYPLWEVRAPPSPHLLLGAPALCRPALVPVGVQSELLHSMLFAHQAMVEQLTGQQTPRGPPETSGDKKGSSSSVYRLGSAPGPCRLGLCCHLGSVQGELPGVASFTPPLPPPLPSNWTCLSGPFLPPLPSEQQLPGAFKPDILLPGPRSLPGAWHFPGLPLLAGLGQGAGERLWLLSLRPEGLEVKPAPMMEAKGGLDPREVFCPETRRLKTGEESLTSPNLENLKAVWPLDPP
# Method in brief: as §1
# ETS2 = target: T8, ETS2 (Homo sapiens, UniProt P15036 1-469); settings: protein: recombinant; tags: N-terminal GST; dsDNA, one strand shown
# T8 sequence: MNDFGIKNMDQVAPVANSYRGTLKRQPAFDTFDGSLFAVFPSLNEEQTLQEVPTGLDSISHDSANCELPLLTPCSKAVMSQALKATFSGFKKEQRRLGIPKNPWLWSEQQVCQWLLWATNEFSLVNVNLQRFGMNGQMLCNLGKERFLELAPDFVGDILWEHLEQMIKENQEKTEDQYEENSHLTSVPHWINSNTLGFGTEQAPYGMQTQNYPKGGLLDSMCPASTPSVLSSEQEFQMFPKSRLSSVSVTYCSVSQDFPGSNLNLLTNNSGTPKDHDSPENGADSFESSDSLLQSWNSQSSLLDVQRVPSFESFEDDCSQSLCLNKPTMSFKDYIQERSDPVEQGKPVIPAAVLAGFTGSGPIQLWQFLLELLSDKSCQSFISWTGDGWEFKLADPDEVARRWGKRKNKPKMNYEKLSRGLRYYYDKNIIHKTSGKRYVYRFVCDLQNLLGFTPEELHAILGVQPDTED
# Method in brief: as §1
# SPDEF = target: T9, SPDEF (Homo sapiens, UniProt O95238 1-335); settings: protein: recombinant; tags: N-terminal GST; dsDNA, one strand shown
# T9 sequence: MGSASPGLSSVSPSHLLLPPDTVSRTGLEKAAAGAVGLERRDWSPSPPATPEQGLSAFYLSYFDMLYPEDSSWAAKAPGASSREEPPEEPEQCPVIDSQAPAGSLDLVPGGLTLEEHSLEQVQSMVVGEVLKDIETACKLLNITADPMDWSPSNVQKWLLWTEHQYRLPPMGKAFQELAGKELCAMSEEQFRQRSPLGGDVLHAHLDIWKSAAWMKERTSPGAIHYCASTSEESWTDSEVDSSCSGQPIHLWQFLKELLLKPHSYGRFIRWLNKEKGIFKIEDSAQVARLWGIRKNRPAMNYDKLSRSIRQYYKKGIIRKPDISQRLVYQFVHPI
# Method in brief: as §1
# ETV7 = target: T10, ETV7 (Homo sapiens, UniProt Q9Y603 1-341); settings: protein: recombinant; tags: N-terminal GST; dsDNA, one strand shown
# T10 sequence: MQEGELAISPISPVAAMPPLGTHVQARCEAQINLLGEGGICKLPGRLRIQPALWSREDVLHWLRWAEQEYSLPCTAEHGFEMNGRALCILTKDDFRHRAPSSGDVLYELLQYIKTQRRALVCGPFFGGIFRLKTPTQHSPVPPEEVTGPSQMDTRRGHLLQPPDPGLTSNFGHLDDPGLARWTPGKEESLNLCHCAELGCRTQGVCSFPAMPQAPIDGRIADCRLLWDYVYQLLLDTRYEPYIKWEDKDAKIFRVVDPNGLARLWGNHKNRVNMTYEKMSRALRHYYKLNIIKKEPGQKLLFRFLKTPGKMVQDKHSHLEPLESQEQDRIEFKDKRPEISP
# Method in brief: as §1
# ELF5 = target: T11, ELF5 (Homo sapiens, UniProt Q9UKW6-2 1-255); settings: protein: recombinant; tags: N-terminal GST; dsDNA, one strand shown
# T11 sequence: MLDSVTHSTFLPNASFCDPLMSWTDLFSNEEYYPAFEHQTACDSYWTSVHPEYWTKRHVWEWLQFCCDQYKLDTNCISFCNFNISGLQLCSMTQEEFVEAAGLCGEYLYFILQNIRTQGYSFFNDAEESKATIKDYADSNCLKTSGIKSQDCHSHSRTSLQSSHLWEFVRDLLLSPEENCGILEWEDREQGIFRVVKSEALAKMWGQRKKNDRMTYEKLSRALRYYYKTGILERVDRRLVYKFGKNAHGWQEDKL
# Method in brief: as §1
# ETV3 = target: T12, ETV3 (Homo sapiens, UniProt P41162-2 1-143); settings: protein: recombinant; tags: N-terminal GST; dsDNA, one strand shown
# T12 sequence: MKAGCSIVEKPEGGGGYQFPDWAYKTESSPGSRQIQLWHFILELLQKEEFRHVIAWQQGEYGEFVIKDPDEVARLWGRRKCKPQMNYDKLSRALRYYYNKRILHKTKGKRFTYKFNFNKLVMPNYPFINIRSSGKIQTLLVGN
# Method in brief: as §1
# ETV6 = ETV6 (Homo sapiens, UniProt P41212 1-452); settings: protein: recombinant; tags: N-terminal GST; dsDNA, one strand shown
# Method in brief: as §1
# Sequence of HSF1 (Q00613 whole entry): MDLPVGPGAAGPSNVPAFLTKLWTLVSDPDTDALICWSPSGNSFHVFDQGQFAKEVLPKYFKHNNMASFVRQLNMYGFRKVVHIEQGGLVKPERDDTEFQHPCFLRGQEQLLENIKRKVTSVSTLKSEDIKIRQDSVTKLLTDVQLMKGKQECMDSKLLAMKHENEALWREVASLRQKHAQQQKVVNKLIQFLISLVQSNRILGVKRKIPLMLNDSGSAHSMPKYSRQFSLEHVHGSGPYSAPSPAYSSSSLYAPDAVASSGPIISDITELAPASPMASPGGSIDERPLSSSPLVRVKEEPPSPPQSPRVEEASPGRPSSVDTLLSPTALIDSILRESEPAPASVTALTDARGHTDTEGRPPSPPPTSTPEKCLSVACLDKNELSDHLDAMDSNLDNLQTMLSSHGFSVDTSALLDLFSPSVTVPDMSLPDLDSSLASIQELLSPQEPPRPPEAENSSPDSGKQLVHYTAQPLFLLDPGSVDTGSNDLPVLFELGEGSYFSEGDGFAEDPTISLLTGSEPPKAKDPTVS
# Sequence of ELF4 (Q99607 whole entry): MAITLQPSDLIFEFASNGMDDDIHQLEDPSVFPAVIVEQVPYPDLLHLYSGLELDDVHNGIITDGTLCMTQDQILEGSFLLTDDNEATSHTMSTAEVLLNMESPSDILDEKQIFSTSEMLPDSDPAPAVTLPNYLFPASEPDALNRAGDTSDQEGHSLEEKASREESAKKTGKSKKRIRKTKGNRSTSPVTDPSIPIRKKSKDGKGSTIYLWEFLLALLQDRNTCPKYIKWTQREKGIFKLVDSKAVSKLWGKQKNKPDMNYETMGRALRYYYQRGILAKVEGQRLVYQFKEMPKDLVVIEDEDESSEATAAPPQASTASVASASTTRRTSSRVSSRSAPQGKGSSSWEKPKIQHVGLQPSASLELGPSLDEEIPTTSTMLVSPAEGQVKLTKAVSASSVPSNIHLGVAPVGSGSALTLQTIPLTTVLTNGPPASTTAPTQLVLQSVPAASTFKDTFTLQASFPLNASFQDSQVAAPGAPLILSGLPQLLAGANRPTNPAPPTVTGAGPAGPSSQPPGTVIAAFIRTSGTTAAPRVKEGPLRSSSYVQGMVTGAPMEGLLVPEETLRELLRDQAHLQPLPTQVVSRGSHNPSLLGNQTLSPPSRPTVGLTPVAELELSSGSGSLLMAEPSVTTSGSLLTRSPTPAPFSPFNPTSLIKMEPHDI
# Sequence of ETV5 (P41161 whole entry): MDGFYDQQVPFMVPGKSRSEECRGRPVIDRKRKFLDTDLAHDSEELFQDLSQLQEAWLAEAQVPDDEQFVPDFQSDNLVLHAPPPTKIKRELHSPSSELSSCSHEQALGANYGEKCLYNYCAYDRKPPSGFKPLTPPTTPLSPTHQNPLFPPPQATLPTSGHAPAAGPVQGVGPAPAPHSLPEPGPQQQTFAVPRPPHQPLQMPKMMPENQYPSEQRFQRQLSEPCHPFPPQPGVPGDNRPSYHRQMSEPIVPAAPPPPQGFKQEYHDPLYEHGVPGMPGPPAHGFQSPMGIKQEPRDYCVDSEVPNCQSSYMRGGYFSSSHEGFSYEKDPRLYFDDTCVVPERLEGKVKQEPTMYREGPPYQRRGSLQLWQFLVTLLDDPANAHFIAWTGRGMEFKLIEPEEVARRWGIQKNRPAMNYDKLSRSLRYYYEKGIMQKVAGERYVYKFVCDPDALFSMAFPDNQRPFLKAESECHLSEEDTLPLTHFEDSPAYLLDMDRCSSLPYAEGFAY
# Sequence of ETV1 (P50549 whole entry): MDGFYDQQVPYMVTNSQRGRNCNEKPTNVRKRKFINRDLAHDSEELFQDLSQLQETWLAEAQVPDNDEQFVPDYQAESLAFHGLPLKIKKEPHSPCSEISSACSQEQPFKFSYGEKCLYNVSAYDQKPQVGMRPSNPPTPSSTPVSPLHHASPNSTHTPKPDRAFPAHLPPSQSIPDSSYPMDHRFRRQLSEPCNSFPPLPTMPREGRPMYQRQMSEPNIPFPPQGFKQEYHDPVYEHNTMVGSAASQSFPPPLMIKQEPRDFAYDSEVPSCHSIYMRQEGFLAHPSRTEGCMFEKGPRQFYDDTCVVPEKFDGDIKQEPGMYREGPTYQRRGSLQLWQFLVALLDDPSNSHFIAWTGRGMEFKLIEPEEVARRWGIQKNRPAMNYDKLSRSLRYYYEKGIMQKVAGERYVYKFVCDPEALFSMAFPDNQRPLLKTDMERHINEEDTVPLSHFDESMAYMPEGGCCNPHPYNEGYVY
# Sequence of ETV6 (P41212 whole entry): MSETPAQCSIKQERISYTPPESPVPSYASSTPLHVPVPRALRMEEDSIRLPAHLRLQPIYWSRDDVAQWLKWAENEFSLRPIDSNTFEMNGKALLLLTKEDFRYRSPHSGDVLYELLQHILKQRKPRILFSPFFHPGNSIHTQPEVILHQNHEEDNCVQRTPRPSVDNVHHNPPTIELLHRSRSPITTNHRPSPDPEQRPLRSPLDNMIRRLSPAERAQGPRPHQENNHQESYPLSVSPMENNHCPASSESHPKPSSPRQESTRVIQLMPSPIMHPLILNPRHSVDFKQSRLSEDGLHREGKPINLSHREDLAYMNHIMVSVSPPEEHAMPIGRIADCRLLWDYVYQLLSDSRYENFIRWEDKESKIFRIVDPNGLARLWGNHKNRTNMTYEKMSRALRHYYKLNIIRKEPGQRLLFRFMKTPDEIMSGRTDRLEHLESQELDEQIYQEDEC
sequence,measurement,setting,value
GCACTC,binding signal,FEV,"1.31 fold enrichment (6-mer frequency, TF over GST control)"
same,binding signal,ETV5,"1.38 fold enrichment (6-mer frequency, TF over GST control)"
same,binding signal,HSF1,"1.06 fold enrichment (6-mer frequency, TF over GST control)"
same,binding signal,SPIC,"1.25 fold enrichment (6-mer frequency, TF over GST control)"
same,binding signal,ELF4,"1.31 fold enrichment (6-mer frequency, TF over GST control)"
same,binding signal,ELK4,"1.33 fold enrichment (6-mer frequency, TF over GST control)"
same,binding signal,ETV2,"1.36 fold enrichment (6-mer frequency, TF over GST control)"
same,binding signal,ELF3,"1.41 fold enrichment (6-mer frequency, TF over GST control)"
same,binding signal,ETV1,"1.33 fold enrichment (6-mer frequency, TF over GST control)"
same,binding signal,ERF,"1.39 fold enrichment (6-mer frequency, TF over GST control)"
same,binding signal,ETV3L,"1.33 fold enrichment (6-mer frequency, TF over GST control)"
same,binding signal,ETS2,"1.23 fold enrichment (6-mer frequency, TF over GST control)"
same,binding signal,SPDEF,"1.22 fold enrichment (6-mer frequency, TF over GST control)"
same,binding signal,ETV7,"1.28 fold enrichment (6-mer frequency, TF over GST control)"
same,binding signal,ELF5,"1.27 fold enrichment (6-mer frequency, TF over GST control)"
same,binding signal,ETV3,"1.28 fold enrichment (6-mer frequency, TF over GST control)"
same,binding signal,ETV6,"1.34 fold enrichment (6-mer frequency, TF over GST control)"
